Holding throughout (design): scale not given: direction of the effect not stated beside the values
Assay [1] addresses Protein translocase subunit SecA (Escherichia coli (strain K12)) (UniProt P10408). Description: Assay to Identify E. coli SecA ATPase Inhibitors. In kind it is functional. The conditions noted are these: 30 µM.
In assay [2] the target is T1, Ubiquitin-activating enzyme e1, putative (Leishmania donovani (strain BPK282A1)) (UniProt E9BSI1).
T1 sequence (whole entry): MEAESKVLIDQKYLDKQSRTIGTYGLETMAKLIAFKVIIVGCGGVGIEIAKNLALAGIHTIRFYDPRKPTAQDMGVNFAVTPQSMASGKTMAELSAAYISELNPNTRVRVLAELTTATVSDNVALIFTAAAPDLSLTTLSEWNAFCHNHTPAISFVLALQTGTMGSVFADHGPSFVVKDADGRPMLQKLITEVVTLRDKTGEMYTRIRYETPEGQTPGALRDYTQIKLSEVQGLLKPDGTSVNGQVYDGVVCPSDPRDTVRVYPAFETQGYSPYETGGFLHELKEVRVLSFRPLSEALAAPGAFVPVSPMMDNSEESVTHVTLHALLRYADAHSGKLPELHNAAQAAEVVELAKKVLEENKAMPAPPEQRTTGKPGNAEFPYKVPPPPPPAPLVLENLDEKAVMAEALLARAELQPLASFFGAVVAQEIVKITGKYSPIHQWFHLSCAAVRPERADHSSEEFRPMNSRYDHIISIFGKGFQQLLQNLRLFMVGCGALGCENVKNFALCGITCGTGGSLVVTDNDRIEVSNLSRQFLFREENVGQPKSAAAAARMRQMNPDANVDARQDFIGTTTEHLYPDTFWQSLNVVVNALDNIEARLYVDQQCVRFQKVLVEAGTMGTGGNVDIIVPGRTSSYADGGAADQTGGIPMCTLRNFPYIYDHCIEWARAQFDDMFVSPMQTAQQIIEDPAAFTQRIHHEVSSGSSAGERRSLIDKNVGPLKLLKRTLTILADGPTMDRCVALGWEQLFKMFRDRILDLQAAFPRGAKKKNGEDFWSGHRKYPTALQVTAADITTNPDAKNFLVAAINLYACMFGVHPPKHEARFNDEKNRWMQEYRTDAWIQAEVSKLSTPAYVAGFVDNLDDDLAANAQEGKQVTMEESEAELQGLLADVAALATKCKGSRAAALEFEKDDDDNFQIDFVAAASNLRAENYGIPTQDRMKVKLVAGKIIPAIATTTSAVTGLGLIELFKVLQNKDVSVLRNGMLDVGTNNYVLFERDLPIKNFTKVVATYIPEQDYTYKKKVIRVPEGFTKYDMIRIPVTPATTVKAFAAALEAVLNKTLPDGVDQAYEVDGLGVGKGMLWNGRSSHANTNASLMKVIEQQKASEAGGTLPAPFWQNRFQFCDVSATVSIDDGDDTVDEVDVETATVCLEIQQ
Description: Leishmania donovani Ubiquitin Activating Enzyme (LdE1). In kind it is functional. Conditions: 30 µM.

In assay [3] the target is AMP-activated protein kinase, AMPK (Homo sapiens) (UniProt P54646+O43741+P54619+Q9UGJ0+Q9Y478+Q13131+Q9UGI9). Description: AMP-dependent Kinase enzyme assay. An in vitro enzyme assay that detects ADP turnover that is directly proportional to AMPK activity. This uses naive AMPK that is activated during the assay with MK-8722. In kind it is functional. The conditions noted are these: 30 µM.

In assay [4] the target is Sialic acid-binding Ig-like lectin 9 (Homo sapiens) (UniProt Q9Y336). Description: Hs-Siglec9 ALPHAscreen SOP 20170721. The conditions noted are these: 10 µM.
Sequence of Sialic acid-binding Ig-like lectin 9 (Homo sapiens) (Q9Y336 whole entry): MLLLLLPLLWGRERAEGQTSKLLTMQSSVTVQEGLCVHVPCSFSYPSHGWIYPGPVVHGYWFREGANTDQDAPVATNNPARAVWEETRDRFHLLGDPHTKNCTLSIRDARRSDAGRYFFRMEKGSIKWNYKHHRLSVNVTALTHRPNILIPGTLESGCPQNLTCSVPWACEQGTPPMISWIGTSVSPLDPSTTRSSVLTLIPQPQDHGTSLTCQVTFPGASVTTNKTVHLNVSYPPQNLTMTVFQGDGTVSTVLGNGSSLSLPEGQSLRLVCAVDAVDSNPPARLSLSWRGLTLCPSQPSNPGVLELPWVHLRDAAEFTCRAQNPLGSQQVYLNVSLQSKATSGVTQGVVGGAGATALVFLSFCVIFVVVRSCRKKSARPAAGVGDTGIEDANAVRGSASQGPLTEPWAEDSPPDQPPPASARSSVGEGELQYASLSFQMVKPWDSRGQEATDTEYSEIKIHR
For another assay, the system named is Trypanosoma cruzi. Description: Trypanosoma cruzi phosphomannomutase and mannose-1-phosphate guanylyltransferase assay. Conditions: 10 µM. In kind it is functional.
Assay [5] concerns the target T2, Arginase-2, mitochondrial (Homo sapiens) (UniProt P78540).
T2 sequence (whole entry): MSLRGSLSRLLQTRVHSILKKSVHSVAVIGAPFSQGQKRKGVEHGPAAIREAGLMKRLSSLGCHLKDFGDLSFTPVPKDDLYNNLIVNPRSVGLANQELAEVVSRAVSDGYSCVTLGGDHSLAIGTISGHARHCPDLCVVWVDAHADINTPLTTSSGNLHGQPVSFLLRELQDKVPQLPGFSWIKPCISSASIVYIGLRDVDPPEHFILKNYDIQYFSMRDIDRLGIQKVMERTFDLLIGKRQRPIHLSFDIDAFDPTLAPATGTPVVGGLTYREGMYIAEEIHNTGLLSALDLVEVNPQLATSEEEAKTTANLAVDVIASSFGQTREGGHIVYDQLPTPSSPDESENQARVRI
Description: in vitro enzyme assay to detect the production of urea directly proportional to the activity of Arginase II. Also: in the data most compounds retested in dose-response had high values. In kind it is functional. The conditions noted are these: 33.3 µM.

Assay [6] addresses T3, Proteasome subunit beta (Trypanosoma cruzi) (UniProt O96673).
T3 sequence (whole entry): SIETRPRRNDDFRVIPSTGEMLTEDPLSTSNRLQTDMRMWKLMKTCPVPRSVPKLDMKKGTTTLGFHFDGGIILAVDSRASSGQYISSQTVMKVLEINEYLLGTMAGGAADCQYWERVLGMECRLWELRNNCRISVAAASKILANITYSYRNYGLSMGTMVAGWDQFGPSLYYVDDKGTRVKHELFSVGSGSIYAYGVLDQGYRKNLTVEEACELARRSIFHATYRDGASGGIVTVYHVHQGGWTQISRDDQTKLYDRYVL
Description: Trypanosoma cruzi proteasome chymotrypsin-like activity (TcProtChymo) assay. Also: in the data most compounds retested in dose-response had high values. In kind it is functional. The conditions noted are these: 9.37 µM.

A further assay is filed under the species Homo sapiens. Description: To identify inhibition of the IFN signalling (Jak-Stat) pathway via expression of an eGFP reporter gene under the control of an IFN-stimulated response element (ISRE) containing MxA promoter. In kind it is functional. Conditions: 30 µM. For orientation: A reporter such as luciferase makes a cellular process visible.
Assay [7] deals with T4, Tyrosyl-tRNA synthetase, putative (Trypanosoma cruzi (strain CL Brener)) (UniProt Q4DSP6).
T4 sequence (whole entry): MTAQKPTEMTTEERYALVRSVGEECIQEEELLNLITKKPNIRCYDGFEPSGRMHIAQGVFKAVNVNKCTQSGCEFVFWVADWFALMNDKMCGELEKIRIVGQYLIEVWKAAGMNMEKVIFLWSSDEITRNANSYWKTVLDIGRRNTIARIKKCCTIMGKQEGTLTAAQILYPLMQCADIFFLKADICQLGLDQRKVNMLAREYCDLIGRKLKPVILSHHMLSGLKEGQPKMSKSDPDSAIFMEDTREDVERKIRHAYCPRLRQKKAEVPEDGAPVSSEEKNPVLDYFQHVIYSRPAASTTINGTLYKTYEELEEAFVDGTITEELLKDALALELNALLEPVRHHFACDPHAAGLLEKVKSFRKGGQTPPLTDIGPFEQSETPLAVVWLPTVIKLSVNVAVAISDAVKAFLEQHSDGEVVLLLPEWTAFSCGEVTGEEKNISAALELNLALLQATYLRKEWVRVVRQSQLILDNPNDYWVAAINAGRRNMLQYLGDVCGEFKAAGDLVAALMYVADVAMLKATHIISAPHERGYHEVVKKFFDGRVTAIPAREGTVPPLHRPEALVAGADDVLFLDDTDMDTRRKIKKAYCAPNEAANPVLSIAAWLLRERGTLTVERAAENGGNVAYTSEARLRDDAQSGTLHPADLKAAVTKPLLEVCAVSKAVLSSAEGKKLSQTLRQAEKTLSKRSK
Description: Trypanosoma cruzi tyrosyl tRNA synthetase (TcYRS) _High Tyrosine SOP. Also: in the data most compounds retested in dose-response had high values. The conditions noted are these: 30 µM. In kind it is functional.

Assay [8] concerns the target T4, Tyrosyl-tRNA synthetase, putative (Trypanosoma cruzi (strain CL Brener)). Description: Trypanosoma cruzi tyrosyl tRNA synthetase (TcYRS) SOP. In kind it is functional. The conditions noted are these: 30 µM.
The target in assay [9] is Chromo domain-containing protein 1 (Saccharomyces cerevisiae (strain ATCC 204508 / S288c) (Baker's yeast)) (UniProt P32657). Description: ScCHD-1 Enzyme Inhibition Assay. Also: in the data most compounds retested in dose-response had high values. In kind it is functional. The conditions noted are these: 30 µM.
Sequence of Chromo domain-containing protein 1 (Saccharomyces cerevisiae (strain ATCC 204508 / S288c) (Baker's yeast)) (P32657 whole entry, the tested form may be a part): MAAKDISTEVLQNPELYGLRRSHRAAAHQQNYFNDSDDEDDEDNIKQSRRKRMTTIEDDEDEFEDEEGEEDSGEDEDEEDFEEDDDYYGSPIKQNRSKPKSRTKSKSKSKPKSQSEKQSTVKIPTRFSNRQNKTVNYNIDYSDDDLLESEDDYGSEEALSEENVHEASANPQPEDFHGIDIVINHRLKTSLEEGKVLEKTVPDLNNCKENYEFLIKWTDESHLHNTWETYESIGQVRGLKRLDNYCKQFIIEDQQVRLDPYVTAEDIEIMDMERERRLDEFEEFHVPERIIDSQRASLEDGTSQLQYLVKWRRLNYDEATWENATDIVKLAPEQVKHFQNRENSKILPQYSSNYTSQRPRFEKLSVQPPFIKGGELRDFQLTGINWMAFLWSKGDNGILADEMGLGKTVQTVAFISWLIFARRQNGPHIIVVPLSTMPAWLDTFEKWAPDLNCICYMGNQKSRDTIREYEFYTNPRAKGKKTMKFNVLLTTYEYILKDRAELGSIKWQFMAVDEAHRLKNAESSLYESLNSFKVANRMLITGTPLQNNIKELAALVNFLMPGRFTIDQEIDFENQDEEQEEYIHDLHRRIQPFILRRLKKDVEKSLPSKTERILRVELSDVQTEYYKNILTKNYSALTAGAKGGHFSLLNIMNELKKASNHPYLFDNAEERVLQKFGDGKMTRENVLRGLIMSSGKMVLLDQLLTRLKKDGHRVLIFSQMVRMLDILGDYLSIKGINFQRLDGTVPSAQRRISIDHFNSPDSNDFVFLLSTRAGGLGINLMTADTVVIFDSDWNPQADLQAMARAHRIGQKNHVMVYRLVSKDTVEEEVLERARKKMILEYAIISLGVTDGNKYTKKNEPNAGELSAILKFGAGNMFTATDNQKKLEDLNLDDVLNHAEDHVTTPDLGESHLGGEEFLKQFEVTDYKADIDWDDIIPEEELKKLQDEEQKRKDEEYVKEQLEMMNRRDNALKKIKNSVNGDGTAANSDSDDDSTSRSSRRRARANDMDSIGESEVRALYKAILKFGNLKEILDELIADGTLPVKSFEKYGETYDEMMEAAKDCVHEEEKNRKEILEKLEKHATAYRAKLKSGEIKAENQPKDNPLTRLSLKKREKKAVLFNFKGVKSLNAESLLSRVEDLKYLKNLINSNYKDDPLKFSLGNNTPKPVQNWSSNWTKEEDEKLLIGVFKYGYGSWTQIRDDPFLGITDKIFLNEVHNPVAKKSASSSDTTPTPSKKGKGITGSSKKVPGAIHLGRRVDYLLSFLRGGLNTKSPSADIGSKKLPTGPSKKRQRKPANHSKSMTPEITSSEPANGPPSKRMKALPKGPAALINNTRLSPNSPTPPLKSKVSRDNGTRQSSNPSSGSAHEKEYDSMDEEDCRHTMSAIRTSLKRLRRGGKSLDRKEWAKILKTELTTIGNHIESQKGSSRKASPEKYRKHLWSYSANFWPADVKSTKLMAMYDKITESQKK

For 8 molecules, Percent Effect results are on record in ChEMBL document CHEMBL3988442, “University of Dundee, Small-Polar-MMV Screening Library” (2021).

For some of these results: Potency and affinity values are given separately.

Sequence of Protein translocase subunit SecA (Escherichia coli (strain K12)) (P10408 whole entry): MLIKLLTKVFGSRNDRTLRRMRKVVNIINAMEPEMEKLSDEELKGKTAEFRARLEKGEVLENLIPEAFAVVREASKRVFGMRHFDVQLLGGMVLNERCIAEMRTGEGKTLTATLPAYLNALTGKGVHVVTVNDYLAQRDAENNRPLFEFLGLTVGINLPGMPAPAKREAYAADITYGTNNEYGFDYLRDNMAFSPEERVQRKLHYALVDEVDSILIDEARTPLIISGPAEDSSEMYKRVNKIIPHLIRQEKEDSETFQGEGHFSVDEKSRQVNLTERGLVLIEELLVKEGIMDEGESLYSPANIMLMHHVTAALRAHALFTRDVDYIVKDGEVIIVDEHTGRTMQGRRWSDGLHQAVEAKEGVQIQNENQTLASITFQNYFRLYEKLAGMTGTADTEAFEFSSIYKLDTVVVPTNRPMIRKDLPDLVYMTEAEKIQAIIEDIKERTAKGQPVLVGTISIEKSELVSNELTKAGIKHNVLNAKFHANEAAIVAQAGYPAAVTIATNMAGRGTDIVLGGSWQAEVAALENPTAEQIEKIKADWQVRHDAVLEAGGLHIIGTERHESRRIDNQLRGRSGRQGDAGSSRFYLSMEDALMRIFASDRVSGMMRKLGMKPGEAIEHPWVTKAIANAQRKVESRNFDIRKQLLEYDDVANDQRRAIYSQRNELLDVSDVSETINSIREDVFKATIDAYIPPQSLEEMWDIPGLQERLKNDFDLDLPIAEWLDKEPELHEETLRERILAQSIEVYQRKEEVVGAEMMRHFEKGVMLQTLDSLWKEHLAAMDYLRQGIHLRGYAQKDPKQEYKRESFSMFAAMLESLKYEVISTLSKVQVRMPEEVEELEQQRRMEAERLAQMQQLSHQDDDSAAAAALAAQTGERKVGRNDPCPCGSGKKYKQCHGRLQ

Regarding `Cc1n[nH]c(C2CN(C(=O)CCc3ccsc3)CCO2)n1` (stereo not drawn), the Percent Effect was -6.4% in assay [1]; -2.74% in assay [2]; 2.76% in [3]; 0.78% in assay [4]; 0.783% in the assay with Trypanosoma cruzi; -7.27% in assay [5]. For the same molecule, the Percent Effect in [6] is -2.13%; in the assay filed under Homo sapiens, -11.9%; in assay [7] it was 0%; in assay [8], 2.5%; in assay [9], 0.695%.

For `OC[C@H]1CC[C@]2(CC1)CN(Cc1ccccc1F)Cc1ccccc1O2`, the Percent Effect in [1] was -4.99%; in assay [2] it was 4.05%; in assay [3], 15.1%; in [4], 6.64%; with Trypanosoma cruzi, 4.15%; in assay [5], 2.55%. The Percent Effect in assay [6] was 12.6%; in the assay filed under Homo sapiens, 41.4%; in assay [7], 3.23%; in assay [8], 14.3%; in assay [9] it was -0.993%.

As for `c1nc2c(c(-c3ccsc3)n1)CCN(Cc1ccoc1)CC2`, the Percent Effect is -1.1% in assay [1]; -5.41% in [2]; 14.1% in [3]; -1.76% in assay [4]; -2.15% in the assay with Trypanosoma cruzi; -1.67% in assay [5]. Besides, the Percent Effect in assay [6] is 5.83%; in the assay filed under Homo sapiens, 12.5%; in assay [7], -6.93%; in [8], -3.66%; in assay [9] it was -0.614%.

Take `CC(=O)N(Cc1ncc(C(C)C)o1)C1CCN(Cc2ncc[nH]2)C1` (stereo not drawn): the Percent Effect was -1% in assay [1]; 10.8% in assay [2]; -3.5% in [3]; -1.85% in assay [4]; 3.99% with Trypanosoma cruzi; -3.14% in [5]. Besides, the Percent Effect was 5.21% in assay [6]; 6.45% in the assay filed under Homo sapiens; 13.9% in [7]; 25.6% in assay [8]; -5.05% in [9].

Turning to `CC(c1nc(C(C)(C)C)no1)N1CCN(CC(=O)N2CCOCC2)CC1` (stereo not drawn), the Percent Effect in assay [1] is -3.63%; in assay [2] it was 0%; in assay [3], 1.02%; in assay [4] it was 12.9%; in the assay on Trypanosoma cruzi, -1.66%; in [5], -1.18%. The Percent Effect in assay [6] came to 10.1%; in the assay filed under Homo sapiens, 0.488%; in [7] it was 2.13%; in assay [8] it was 2.6%; in assay [9], 1.93%.

For `Cc1nc(CN2CCC(C(=O)O)(n3ccc(-c4ccco4)n3)CC2)co1`, the Percent Effect is -6.11% in assay [1]; 8.22% in assay [2]; -0.438% in assay [3]; 4.25% in assay [4]; 0% with Trypanosoma cruzi; -0.399% in [5]. For the same molecule, the Percent Effect was 12.9% in [6]; 23.4% in the assay filed under Homo sapiens; 1.04% in assay [7]; 3.7% in assay [8]; -0.0478% in assay [9].

In the case of `O=C1CCC(C(=O)NCc2nncn2-c2ccccc2)CN1` (stereo not drawn), the Percent Effect was -6.76% in assay [1]; 10.8% in assay [2]; -10.2% in assay [3]; 20.8% in [4]; 3.68% in the assay on Trypanosoma cruzi; -7.21% in [5]. Further, the Percent Effect in [6] was 1.8%; in the assay filed under Homo sapiens, 7.93%; in assay [7], 2.46%; in assay [8], 23.5%; in [9] it was -12.7%.

For the molecule `Cc1ccc(CN(Cc2c[nH]cn2)C2CC(C)(C)NC(C)(C)C2)o1`, the Percent Effect was -2.16% in [1]; 4.05% in assay [2]; 13.8% in [3]; 0.615% in [4]; -9.49% in the assay on Trypanosoma cruzi; -1.62% in [5]. In addition, the Percent Effect is 10.4% in assay [6]; 12.1% in the assay filed under Homo sapiens; 4.3% in assay [7]; 3.9% in assay [8]; -10.2% in assay [9].
